From PubChem
FLuc counter: firefly luciferase modulation, counter-screen for miR-21 project | P08659 | purified FLuc, Km substrates, luminescence inhibition | Potency, µM (titrated, usually from 57.5 µM), for the others: top-dose activity change, negative = inhibition, actives largely listed as inhibitors | actives 6.9% (n = 360,000);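 also: plate controls were vehicle for no effect and reference inhibitor for full effect; nearly all actives have a fitted effect of over 55% in size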
Target sequence (P08659 whole entry, looked up): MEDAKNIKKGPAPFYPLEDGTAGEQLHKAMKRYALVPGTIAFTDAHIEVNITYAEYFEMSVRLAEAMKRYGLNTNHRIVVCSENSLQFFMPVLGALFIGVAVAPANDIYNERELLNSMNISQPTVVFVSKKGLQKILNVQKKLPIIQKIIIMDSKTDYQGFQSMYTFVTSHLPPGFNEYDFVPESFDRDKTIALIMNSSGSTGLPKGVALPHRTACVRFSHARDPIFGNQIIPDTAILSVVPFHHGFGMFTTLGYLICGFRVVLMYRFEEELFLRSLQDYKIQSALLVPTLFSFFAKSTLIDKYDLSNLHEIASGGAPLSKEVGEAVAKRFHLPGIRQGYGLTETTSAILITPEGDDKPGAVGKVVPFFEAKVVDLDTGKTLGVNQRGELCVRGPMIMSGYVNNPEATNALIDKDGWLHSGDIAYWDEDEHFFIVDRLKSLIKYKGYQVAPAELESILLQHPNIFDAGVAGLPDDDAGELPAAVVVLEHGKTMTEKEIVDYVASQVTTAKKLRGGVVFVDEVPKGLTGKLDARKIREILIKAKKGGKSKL
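Purified P. pyralis luciferase (10nM final) with 10uM D-luciferin and 10uM ATP (Km levels) in 50mM Tris acetate pH 7.5, 10mM Mg acetate, 0.01% Tween-20, 0.05% BSA; qHTS 6-point titration, ~60 µM downward; luminescence read.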
SMN2 splice enh: SMN2 splice variant enhancement. Potency, µM (series often up to 46.1 µM), without a hit: top-dose activity change, positive = activation, hits mostly activators. actives 2.8% (n = 210,000). AID 1458. HEK293 SMN2-luciferase splicing reporter, luminescence, 30-36 h; also: % of control where 0% means no effect; nearly all actives have a fitted effect of over 55% in size
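HEK293 cells carry an SMN2 minigene-luciferase reporter in which exon 7 inclusion puts luciferase in frame. Cells were seeded at 2000 cells/well, attached for 10-12 hours, then exposed to compounds for 30-36 hours at 37C before ONE-Glo luminescence.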
ELG1 genotoxic: induces genotoxicity in HEK293T cells with luciferase-tagged ELG1. HEK293T ELG1-luciferase reporter, luminescence, 16 h. Potency, µM (series often up to 46 µM), for inactives: top-dose activity change, positive = activation, usual class: activators. actives 1.3% (n = 330,000). AID 504466; also: % of control where 0% means no effect; nearly all actives have a fitted effect of over 60% in size
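Quantitative HTS format in 1536-well plates. HEK293T ELG1-luciferase reporter cells receive test compound and are incubated 16 hr at 37 °C, 5% CO2; ONE-Glo added, 30 min room temperature, then luminescence read.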
NPC1 promoter act: NPC1 promoter activation | Huh7 NPC1 promoter luciferase reporter, 24 h | actives 2.4% (n = 320,000) | AID 485313 | Potency, µM (highest dose often 9.22 µM), for inactives: top-dose activation, actives largely listed as activators; also: % of control where 0% means no effect; nearly all actives have a fitted effect of over 60% in size
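Compounds in DMSO were transferred onto Huh7 NPC1-luciferase reporter cells pre-incubated 2 h; after 24 h at 37 °C, Amplite reagent was dispensed and luminescence recorded 10 min later.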
Rab9 promoter act: activates the Rab9 promoter. Huh7 Rab9 promoter-luciferase reporter, luminescence, 24 h. Potency, µM (top dose mostly 9.22 µM), for inactives: at the top dose activation, negative = inhibition, actives largely listed as activators. actives 2.8% (n = 320,000). AID 485297; also: % of control where 0% means no effect; nearly all actives have a fitted effect of over 60% in size
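Cell-based reporter: Huh7 stable for Rab9 promoter-driven luciferase, plated in reduced-serum medium with 10% FBS at 1500 cells/well, compound-treated 24 h at 37 °C, luminescence read after 10 min reagent.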
Luc counter: blocks Kinase-Glo luciferase, a counter-screen artifact; Q27757; Kinase-Glo luciferase, ATP luminescence, 8 min; Potency, µM (top dose mostly 38.3 µM), inactives show at the highest dose activity change, negative = inhibition, most hits filed as inhibitors; actives 0.28% (n = 200,000); AID 1379; also: % is scaled to controls: 0 for no effect and ±100 for the full control effect; nearly all actives have a fitted effect of over 60% in size
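Luminescence was the read-out, taken after 8-minute incubation at ambient temperature. Luciferase turned over luciferin with 10 uM ATP in imidazole pH 7.2 buffer containing KCl, MgCl2, Tween 20 and BSA.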
Active calls of the source: *; u = inconclusive; x = no result given; [ ] = another dose, or the depositor's remark. Rows were chosen to be rich in hits. Some 7.3% of all compounds tested hit in one or more screens of this group. Calls follow the shape of the dose curve; as a rule, active = well fitted curve in the direction sought with a large enough effect; inconclusive = small, poorly fitted or top-dose-only effect, or another doubt; inactive = no such curve, though single readings can be large; an effect the other way counts as inactive or inconclusive. Potency is read from the fitted curve at half-maximal effect.

SMILES	FLuc counter	SMN2 splice enh	ELG1 genotoxic	NPC1 promoter act	Rab9 promoter act	Luc counter
CCOc1ccc2nc(N3CCCC(C(=O)NC4CCCC4)C3)sc2c1 (stereo unspecified)	3.01µM*	x	-6.4%	u	u	x
C#CCOCCOCCOCCNc1nc(N2CCN(C(=O)CCCCCCCCCCNC(=O)Cn3cc(C[C@@H](C)O)nn3)CC2)nc(N2CCN(C(=O)CCCCCCCCCCNC(=O)[C@@H]([C@H](C)CC)n3cc(CCCCCN)nn3)CC2)n1	4.2%	x	-14.3%	-7.2%	-3.9%	x
COc1ccc(-c2csc(N(CC(C)C)C(=O)c3ccco3)n2)cc1	-0.1%	x	0.3%	-1.5%	2.1%	x
COc1ccc(NC(C)=O)c(C)c1	5.8%	-3.3%	19.1%	-1.4%	-4.8%	-1.1%
Clc1cccc(-c2noc3ncnc(NC4CCCCC4)c23)c1	u	5.9%	x	x	x	x
O=C1CC(c2ccc(O)c(O)c2)Oc2cc(O)cc(O)c21 (stereo unspecified)	-13.0%	-18.1%	0.1%	-12.1%	-10.6%	-0.7%
CCNC(=O)NC(=O)C(C)Oc1ccc(Br)cc1Br (stereo unspecified)	16.9µM*	u	u	9.8%	23.0%	2.2%
Cn1c(=O)n(C)c2cc(NC(=O)c3ccccc3NS(C)(=O)=O)ccc21	26.9µM*	x	13.7%	6.3%	6.0%	x
Cn1c(=O)n(C)c2cc(NS(=O)(=O)c3ccccc3)ccc21	2.7%	x	18.3µM*	-3.9%	4.2%	x
COCCN(C(=O)Cc1cccs1)C(C(=O)NC1CCCC1)c1cc(OC)c(OC)c(OC)c1 (stereo unspecified)	4.78µM*	x	u	u	u	-0.8%
c1ccc(CSc2nnc(Cc3ccccn3)o2)cc1	u	-0.8%	2.3%	u	u	-4.0%
COc1ccc(-c2ccc(SCC(=O)c3cccs3)nn2)cc1	10.7µM*	12.6µM*	u	12.3%	27.1%	0.7%
COc1ccc(NCc2nnc(SCC(=O)c3ccc(C)cc3)o2)cc1	u	-4.6%	9.6%	8.2%	-3.2%	-2.4%
CCOc1ccc(CNc2nc3ccccc3n2C)cc1	12µM*	x	u	3.16µM*	2µM*	x
CN=C1NN=C(c2cc(C)n(-c3c(C)n(C)n(-c4ccccc4)c3=O)c2C)CS1	-1.3%	-1.8%	0.6%	-0.3%	-3.2%	-0.9%
O=C(c1cc(-c2ccc(Br)cc2)on1)N1CCCCCC1	1.35µM*	x	16.4µM*	0.708µM*	0.631µM*	x
CCOc1ncccc1C(=O)Nc1nnc(C(CC)CC)s1	4.8%	-5.1%	-2.5%	-0.5%	27.1%	0.5%
CC(C)(C)n1ncc2c(=O)n(CC(=O)NCc3ccccc3Cl)cnc21	3.01µM*	11.2µM*	u	0.398µM*	0.398µM*	-6.3%
O=C(N/N=C/c1cccnc1)c1ccc([N+](=O)[O-])cc1Cl	u	x	-2.4%	-1.2%	-2.5%	x
COc1ccccc1N=c1sc2ccccc2n1C	-7.1%	-25.3%	5.6%	0.5%	-2.4%	-1.2%
CC(=O)c1ccc(NC(=O)C2(c3ccccc3)CC2(Cl)Cl)cc1 (stereo unspecified)	26.9µM*	x	u	u	u	x
Nc1nn(-c2ccccc2)c(N)c1N=Nc1ccccc1F	0.953µM*	3.55µM*	u	0.562µM*	0.447µM*	-0.7%
COc1ccc2c(c1)[nH]c1c(=O)n(Cc3ccco3)cnc12	-14.0%	u	18.4µM*	u	u	3.4%
O=C(COc1ccc(Cl)cc1Cl)N1CCCCCC1	u	-3.0%	12.9%	4.6%	4.7%	12.1%
Cc1cc(C(=O)O)ccc1N/C=C1\CCCC(C)C1=O (stereo unspecified)	0.953µM*	u	u	u	u	-6.3%
SMILES	FLuc counter	SMN2 splice enh	ELG1 genotoxic	NPC1 promoter act	Rab9 promoter act	Luc counter
COc1ccccc1-c1cc(C(=O)NC(C)c2ccccc2)no1 (stereo unspecified)	-23.0%	x	-5.4%	0.9%	7.6%	x
Cc1cc(N=Cc2c(CO)cnc(C)c2O)c(N=Cc2c(CO)cnc(C)c2O)cc1C.[Zn]	x	-15.4%[9.22 µM]	x	x	x	-1.9%[7.66 µM]
CCOc1c(Br)cc(/C=N\NC(=O)c2ccccc2)cc1OC	5.36µM*	6.9%	-8.2%	-2.0%	-3.0%	0.1%
Cc1ccc(C(=O)OCC(=O)c2c[nH]c3ccccc23)cc1NC(=O)c1ccco1	u	-3.9%	-8.0%	6.9%	u	0.1%
Cc1ccc2nc(-c3c[nH]c4ccccc34)c(Nc3ccccc3)n2c1	-10.7%	11.2µM*	x	x	x	x
O=C(NCCc1ccccc1)c1cccc(Br)c1	21.3µM*	x	u	3.55µM*	2µM*	x
CCc1ccc(NC(=O)CN2CCN(Cc3ccccc3)S2(=O)=O)cc1	-11.1%	x	x	x	x	x
CS(=O)(=O)Nc1ccc(-c2nc3ccccc3s2)cc1	1.07µM*	x	x	x	x	x
COc1cc(/C=C2\CCC(C3CCCC3)C2=O)cc(OC)c1OC (stereo unspecified)	u	x	3.4%	2.9%	14.4%	x
CN(C)S(=O)(=O)c1ccc(Cl)c(NC(=O)CN2CCC(Cc3ccccc3)CC2)c1	0.1%	-39.5%	-6.5%	-17.6%	-2.3%	1.4%
O=c1nc2n(c3c1oc1ccccc13)Cc1ccccc1-2	-3.3%	-15.0%	u	-11.2%	-1.5%	6.4%
COCCn1c(SCc2csc(-c3ccccc3)n2)nc2ccccc21	-5.2%	-59.3%	-4.2%	-2.6%	0.2%	3.6%
CC(C)(C)c1cc(Cl)c(O)c(NC(=S)NC(=O)c2cccnc2)c1	u	-77.9%	-4.7%	-10.5%	-2.0%	-0.5%
Cc1nc(-c2cccc(NC(=O)c3ccc(Br)o3)c2)cs1	u	x	-11.5%	12.4%	-2.1%	x
S=c1[nH]c2ccc3ccccc3c2[nH]1	-29.1%	9.9%	14.2%	11.4%	u	0.7%
CC(=O)Nc1ccc(C(=O)OCC(=O)N2CC3(C)CC2CC(C)(C)C3)cc1 (stereo unspecified)	x	x	-0.9%	x	x	x
CCOC(=O)C1(Cc2ccccc2)CCCN(Cc2ccccn2)C1 (stereo unspecified)	-0.4%	x	-5.6%	1.1%	-7.8%	-0.3%
Cc1nc2nc(CSc3ccc(Cl)cc3)cc(=O)n2[nH]1	u	15.5%	-1.0%	0.4%	-2.7%	-0.2%
Cn1/c(=N/N=C/c2ccc([N+](=O)[O-])cc2)sc2ccccc21	2.13µM*	17.4%	u	24.4%	5.7%	-0.8%
COc1ccc(OC)c(NC(=O)c2ccc(-c3csc(C)n3)cc2)c1	5.36µM*	x	7.1%	24.6%	25.4%	x
Nc1nc(Nc2cccc(F)c2)nc2ccccc12	5.36µM*	u	u	1.26µM*	2.24µM*	-16.5%
C=CCC1(CC=C)CCCN1C(=O)C1CCC(=O)N(CCc2ccccc2)C1 (stereo unspecified)	10.7µM*	x	u	3.98µM*	2.82µM*	x
O=C(N/N=C/c1ccc[nH]1)c1cc(-c2cccs2)nc2ccccc12	15.1µM*	1.0%	-15.1%	-5.1%	-1.3%	0.6%
